Here are results for 40 molecules from PubChem BioAssay (NCI).

Where “and” joins values, the source holds several entries; their conditions need not be identical. Equal entries are not always repeated. About 83,000 compounds went through this panel and 20% of them were active in at least one assay; those are over-represented in the sample as a whole.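 The test compound was applied at a single concentration to cells in 96-well plates for 48 hours, and percent growth was recorded.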 Values without a mark were called inactive. Calls of active or inactive are those of the source. How the source made its calls: active means growth percent below 10; inactive means the rest.

The subject of the assay is MDA-MB-468 breast. Kind of assay: NCI-60 one-dose screen, 48 h (100 = growth as untreated, 0 = no growth, -100 = all killed). As to conditions: 10 µM unless noted.
Turning to `COc1cc(NC(=O)NCc2ccco2)ccc1-c1ccc(NC(=O)NCc2ccco2)cc1OC`, the growth was 16.8%.

On to `Cn1cnc2c(F)c(Nc3ccc(Br)cc3F)c(C(=O)NOCCO)cc21`, for which the growth is 97.3%.

Turning to `O=C(NCCO)c1cccnc1`, the growth is 93.7%.

For the molecule `COC(=O)[C@]12CC[C@@H](C)[C@H](C)[C@@H]1C1=CC[C@@H]3[C@@](C)(CC#N)C4=C(C[C@@]3(C)[C@]1(C)CC2)OC[C@]4(C)C=O`, the growth is -83% (active).

Take `CCCCN(CCCC)CCC(O)c1cc2ccc(C(F)(F)F)cc2c2cc(C(F)(F)F)ccc12` (stereo not given): the growth is 39.6%.

In the case of `CC(=O)c1cccc(N(C)S(=O)(=O)c2ccc(C)cc2)c1`, the growth is 111%.

Take `COc1cc(COC(=O)CCCCC[P+](c2ccccc2)(c2ccccc2)c2ccccc2)c(OC)c2c1OCO2`: the growth was -2.4% (active).

`O=C(N/N=C/[C@H](O)[C@@H](O)[C@@H](O)[C@H](O)CO)c1ccc(NC(=O)c2cccnc2)cc1`: the growth was 105%.

As to `COc1ccc(C2CC(c3cc(OC)c(OC)c(OC)c3)=NN2c2ccc(S(N)(=O)=O)cc2)cc1` (stereo not given), the growth is 71%.

For `CN1CCN(Cc2ccc(NC(=O)c3cnc(F)c(C#Cc4cnc(N)c5ncccc45)c3)cc2C(F)(F)F)CC1`, the growth is -5.56% (active).

For the molecule `CNC(=S)NNC(=O)C1CC1`, the growth is 108%.

`CC/C=C\C[C@H](O)C/C=C1/C(=O)C=C[C@@H]1C/C=C\CCCC(=O)O`: the growth is 28.7%.

As for `CC(C)CCSC1=CC(=O)c2ccccc2C1=O`, the growth is -84.1% (active).

In the case of `COc1cc(-c2nc(N3CCN(C)CC3)c3ccccc3n2)cc(OC)c1OC`, the growth is 38.4%.

On to `C#C[C@]1(O)CC[C@H]2[C@@H]3CC=C4c5sc(Nc6cc(C)cc(C)c6)nc5CC[C@]4(C)[C@H]3CC[C@@]21C`, for which the growth is -11.3% (active).

For `CN1CCN(CCOc2ccc(-c3cnc4c(-c5ccc(C(F)(F)F)cc5)cnn4c3)cc2)CC1`, the growth is 42.1%.

As for `CCN1C(=S)N(CC)C2C1NC(=S)N2/N=C/C=C/c1ccccc1` (stereo not given), the growth was 2.3% (active).

For `O=C(NCCc1ccccc1)/C(=C\c1ccc(Cl)cc1Cl)NC(=O)c1ccccc1`, the growth is 95.1%.

`COc1ccc(/C=C2/SC(=S)NC2=O)c(OC)c1OC`: the growth is 65.4%.

With `COC(=O)[C@@]12CC=C(C)[C@]3(C[C@H](c4ccoc4)OC3=O)[C@H]1C=C[C@@H](O)[C@@]2(O)C(=O)OC`, the growth was 121%.

Take `CCOC(=O)c1nn(-c2ccc(C)cc2)c(=O)c2c(N)c(C#N)c(-c3ccc(OC)cc3)cc12`: the growth is 102%.

Consider `CCN(CC)CCOc1ccc(/C(=C(\C)c2ccc(OC)c(F)c2)c2ccc(Cl)cc2)cc1`, for which the growth is 81.6%.

In the case of `c1ccc(Cn2cc3c(c2-c2ccccc2)CCc2cnoc2-3)cc1`, the growth was 66.5%.

Regarding `CCN(CC)c1ccc(/C=N/NC(=O)c2ccc(Nc3ccnc(C(F)(F)F)c3)cc2)c(O)c1`, the growth was 8.37% (active).

Consider `Clc1cc(Cl)cc(N2N=C(c3cccc(Nc4ccncc4)c3)CC2c2ccc3c(c2)OCO3)c1` (stereo not given), for which the growth was 24.8%.

In the case of `CC1NC(=S)NC(=O)/C1=C/c1cc(=O)oc2c1ccc1ccccc12` (stereo not given), the growth was 103%.

As for `COc1ccc2c(NCCCCCCCCNc3c4ccccc4nc4cc(OC)ccc34)c3ccccc3nc2c1`, the growth is -100% (active).

`CC(C)(C)c1ccc(NS(=O)(=O)c2ccc3nc(NC(=O)c4cnccn4)[nH]c3c2)cc1`: the growth was -18.6% (active).

As to `N#Cc1nc(-c2ccccc2)oc1N1CC[C@@H](CO)C1`, the growth was 95.2%.

Take `CCC(C)CC(N)O` (stereo not given): the growth is 94.1%.

As to `O=C1/C=C/[C@@H](O)[C@@H]2C[C@@H](O)C[C@H]2/C=C/CCC[C@H](CCc2ccc(C(F)(F)F)cc2)O1`, the growth was -20.3% (active).

Turning to `COc1ccc(CCNC=O)cc1OC`, the growth is 77.7%.

Turning to `COc1c(NC=O)c2c(c([N+](=O)[O-])c1OC)C(=O)OC2`, the growth was 113% and 93.1%.

Regarding `CC(=O)c1c(C)nc2ccccc2c1/C=C/c1cccc(C)c1`, the growth is 28.5%.

Turning to `O[C@@H](c1cc(C(F)(F)F)nc2c(C(F)(F)F)cccc12)[C@H]1CCCCN1`, the growth was 42.6%.

As to `O=C(O)COc1ccc(F)cc1`, the growth was 98.8%.

With `CO[C@H]1CC[C@@]2(C)C(=CC[C@H]3[C@@H]4C[C@H](O)C[C@@]4(C)CC[C@@H]32)C1`, the growth is -12.8% (active).

With `Fc1cccc(-c2nc(-c3c[nH]c4ncccc34)cs2)c1`, the growth was 29.4% [100 µM].

On to `N#Cc1nc(-c2ccc(F)cc2)oc1S(=O)(=O)N1CCN(c2ccc(F)cc2)CC1`, for which the growth is 86.9%.

For `CCN(CC)CCNc1ccc(C)c2sc3cc(C)ccc3c(=O)c12`, the growth is 66.5%.
